Test results: the supplement of paper PMC10849652
Of roughly 8,800 targets only a part is listed; those with a hit were picked by preference. About 0.5% of all pairs of compound and target were hits.

Compound: O=C(O)c1ccc2c(c1)nc(Nc1cccc(Cl)c1)c1ccncc12 [silmitasertib]
Experiment: log2 fold change, soluble protein after heating vs DMSO (PISA); higher = thermal stabilisation; K562 lysate, 10 uM; active = over 0.2 and 3.5 SD of the protein, either way, in both replicates (recomputed)
Method in brief: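 Values give the log-two fold change in thermal stability against solvent controls, from duplicates. Crude K562 extract at 1 mg/mL protein, made by dounce homogenisation in PBS pH 7.4 with 1 mM MgCl2, was treated with 10 μM compound for 30 min. After 3 min heating across 48°C-58°C, aliquots were pooled, adjusted to 0.5% NP-40 at 4°C and centrifuged at 21,000xg for 90 min. The supernatant was measured by TMTpro 16plex LC-MS/MS with channel sums equalised.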

Sequence of UniProt O14617 (O14617 whole entry, looked up): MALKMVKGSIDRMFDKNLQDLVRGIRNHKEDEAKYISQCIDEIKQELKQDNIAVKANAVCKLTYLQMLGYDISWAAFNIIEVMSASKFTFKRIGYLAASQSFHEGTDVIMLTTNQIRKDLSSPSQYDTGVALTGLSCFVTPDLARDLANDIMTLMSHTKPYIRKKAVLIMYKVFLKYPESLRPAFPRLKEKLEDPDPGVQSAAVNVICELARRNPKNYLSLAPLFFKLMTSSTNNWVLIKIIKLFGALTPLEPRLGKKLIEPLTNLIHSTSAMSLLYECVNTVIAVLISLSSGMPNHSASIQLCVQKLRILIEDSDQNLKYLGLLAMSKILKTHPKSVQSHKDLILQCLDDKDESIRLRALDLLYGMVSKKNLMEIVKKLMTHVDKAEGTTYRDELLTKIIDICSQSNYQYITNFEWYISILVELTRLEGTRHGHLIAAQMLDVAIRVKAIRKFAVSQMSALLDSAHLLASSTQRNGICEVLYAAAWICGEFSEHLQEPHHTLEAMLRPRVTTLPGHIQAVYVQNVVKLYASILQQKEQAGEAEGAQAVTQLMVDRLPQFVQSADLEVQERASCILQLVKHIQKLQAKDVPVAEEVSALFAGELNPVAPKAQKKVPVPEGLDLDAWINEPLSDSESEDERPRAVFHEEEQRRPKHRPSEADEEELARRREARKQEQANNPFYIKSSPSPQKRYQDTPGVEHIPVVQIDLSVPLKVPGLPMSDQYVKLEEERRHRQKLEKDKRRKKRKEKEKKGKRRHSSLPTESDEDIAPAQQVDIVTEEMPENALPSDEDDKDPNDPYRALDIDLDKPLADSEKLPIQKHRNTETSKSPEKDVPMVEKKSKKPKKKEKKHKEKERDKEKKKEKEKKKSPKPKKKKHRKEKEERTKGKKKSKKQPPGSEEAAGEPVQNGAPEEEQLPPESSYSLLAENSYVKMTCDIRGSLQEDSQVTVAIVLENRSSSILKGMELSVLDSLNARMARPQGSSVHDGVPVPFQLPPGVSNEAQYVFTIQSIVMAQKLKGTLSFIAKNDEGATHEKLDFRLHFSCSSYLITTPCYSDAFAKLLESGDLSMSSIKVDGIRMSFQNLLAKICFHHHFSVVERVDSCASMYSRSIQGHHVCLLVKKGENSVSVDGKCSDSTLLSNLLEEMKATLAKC
Sequence of UniProt Q9BVK2 (Q9BVK2 whole entry, looked up): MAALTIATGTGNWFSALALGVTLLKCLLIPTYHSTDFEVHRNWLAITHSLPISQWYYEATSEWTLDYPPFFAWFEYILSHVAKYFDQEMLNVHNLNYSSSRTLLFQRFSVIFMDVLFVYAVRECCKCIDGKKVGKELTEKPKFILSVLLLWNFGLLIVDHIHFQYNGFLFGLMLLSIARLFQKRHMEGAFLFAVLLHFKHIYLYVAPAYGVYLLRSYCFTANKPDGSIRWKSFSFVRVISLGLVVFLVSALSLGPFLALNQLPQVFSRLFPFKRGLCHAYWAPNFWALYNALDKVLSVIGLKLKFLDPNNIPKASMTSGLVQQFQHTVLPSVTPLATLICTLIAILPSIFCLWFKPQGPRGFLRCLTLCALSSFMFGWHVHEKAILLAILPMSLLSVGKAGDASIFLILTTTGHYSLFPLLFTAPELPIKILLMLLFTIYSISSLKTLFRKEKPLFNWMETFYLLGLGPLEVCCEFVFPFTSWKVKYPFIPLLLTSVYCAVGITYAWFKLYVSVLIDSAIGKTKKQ
Sequence of UniProt Q5T5U3 (Q5T5U3 whole entry, looked up): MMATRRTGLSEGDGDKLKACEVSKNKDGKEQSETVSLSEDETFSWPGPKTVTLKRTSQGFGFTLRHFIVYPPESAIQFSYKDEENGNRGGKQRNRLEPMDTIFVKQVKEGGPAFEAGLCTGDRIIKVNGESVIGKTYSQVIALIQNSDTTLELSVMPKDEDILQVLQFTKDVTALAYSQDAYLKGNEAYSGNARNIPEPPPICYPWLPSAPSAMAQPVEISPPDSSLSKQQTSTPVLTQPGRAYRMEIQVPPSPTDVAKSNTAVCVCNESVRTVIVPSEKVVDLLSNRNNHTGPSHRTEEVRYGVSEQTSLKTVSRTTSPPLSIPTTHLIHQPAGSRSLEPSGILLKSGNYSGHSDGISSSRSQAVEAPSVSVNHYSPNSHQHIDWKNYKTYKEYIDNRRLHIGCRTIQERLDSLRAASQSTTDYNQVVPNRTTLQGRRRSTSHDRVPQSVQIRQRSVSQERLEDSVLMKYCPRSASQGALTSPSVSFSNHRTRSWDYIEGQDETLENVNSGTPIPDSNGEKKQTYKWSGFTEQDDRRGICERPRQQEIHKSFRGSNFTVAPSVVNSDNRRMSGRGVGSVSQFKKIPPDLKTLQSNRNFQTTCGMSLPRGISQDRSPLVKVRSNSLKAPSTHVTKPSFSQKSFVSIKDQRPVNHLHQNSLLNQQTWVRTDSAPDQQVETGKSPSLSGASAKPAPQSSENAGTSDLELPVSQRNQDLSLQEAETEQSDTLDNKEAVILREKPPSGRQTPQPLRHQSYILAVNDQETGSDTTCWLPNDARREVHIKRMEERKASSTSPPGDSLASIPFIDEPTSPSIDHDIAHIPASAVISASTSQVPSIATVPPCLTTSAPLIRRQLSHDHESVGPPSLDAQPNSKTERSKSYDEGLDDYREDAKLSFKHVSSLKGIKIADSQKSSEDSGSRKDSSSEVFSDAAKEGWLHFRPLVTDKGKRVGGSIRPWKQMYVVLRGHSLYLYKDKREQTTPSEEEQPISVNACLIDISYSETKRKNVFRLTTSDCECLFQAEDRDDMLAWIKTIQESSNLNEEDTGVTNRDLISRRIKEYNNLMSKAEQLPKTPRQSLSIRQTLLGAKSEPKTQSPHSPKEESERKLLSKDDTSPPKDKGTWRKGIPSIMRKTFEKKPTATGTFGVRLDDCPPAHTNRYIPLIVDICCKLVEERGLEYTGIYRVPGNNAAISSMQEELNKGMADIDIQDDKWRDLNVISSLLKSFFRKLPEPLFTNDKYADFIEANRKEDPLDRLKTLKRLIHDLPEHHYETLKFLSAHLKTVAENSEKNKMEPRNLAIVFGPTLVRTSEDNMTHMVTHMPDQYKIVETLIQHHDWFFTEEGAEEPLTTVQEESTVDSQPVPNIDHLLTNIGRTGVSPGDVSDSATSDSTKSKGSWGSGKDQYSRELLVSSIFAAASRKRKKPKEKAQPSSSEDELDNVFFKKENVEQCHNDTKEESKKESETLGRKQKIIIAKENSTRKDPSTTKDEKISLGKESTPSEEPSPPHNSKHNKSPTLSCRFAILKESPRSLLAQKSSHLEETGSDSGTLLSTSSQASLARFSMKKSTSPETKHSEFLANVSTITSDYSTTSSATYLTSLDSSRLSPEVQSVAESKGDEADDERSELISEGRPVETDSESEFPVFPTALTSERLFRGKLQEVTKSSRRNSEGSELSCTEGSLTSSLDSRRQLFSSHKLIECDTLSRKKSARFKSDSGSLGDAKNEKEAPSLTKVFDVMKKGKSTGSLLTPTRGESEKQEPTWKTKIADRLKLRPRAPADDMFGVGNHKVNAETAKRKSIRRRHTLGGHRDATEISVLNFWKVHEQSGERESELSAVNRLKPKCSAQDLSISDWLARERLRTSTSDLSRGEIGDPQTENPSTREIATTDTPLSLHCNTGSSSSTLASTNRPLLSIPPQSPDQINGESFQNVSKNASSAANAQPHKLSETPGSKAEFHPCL
Sequence of UniProt P31751 (P31751 whole entry, looked up): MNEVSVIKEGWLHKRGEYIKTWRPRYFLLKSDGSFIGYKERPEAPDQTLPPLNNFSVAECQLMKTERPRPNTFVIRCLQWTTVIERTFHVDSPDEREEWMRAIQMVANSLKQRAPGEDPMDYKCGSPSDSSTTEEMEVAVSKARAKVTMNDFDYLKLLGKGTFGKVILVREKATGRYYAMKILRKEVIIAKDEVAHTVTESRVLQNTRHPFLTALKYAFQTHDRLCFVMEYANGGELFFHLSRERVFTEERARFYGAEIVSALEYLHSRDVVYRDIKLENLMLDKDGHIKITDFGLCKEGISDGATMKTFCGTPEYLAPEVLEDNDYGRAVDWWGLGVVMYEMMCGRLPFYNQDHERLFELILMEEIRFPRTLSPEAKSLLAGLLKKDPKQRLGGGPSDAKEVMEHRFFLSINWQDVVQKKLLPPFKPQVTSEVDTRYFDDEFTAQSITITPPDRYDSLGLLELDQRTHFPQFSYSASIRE
Sequence of UniProt Q96BM9 (Q96BM9 whole entry, looked up): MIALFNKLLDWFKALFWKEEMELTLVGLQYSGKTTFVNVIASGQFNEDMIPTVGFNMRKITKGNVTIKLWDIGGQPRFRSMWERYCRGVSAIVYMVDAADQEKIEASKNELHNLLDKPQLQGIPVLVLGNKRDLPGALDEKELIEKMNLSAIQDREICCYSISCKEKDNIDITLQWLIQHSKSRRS
Sequence of UniProt Q9NXU5 (Q9NXU5 whole entry, looked up): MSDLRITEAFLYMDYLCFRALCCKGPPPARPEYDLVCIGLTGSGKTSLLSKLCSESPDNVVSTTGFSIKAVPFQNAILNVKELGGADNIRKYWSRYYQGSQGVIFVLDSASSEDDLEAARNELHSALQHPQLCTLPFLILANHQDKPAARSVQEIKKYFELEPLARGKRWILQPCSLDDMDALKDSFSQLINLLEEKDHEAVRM
Sequence of UniProt P00352 (P00352 whole entry, looked up): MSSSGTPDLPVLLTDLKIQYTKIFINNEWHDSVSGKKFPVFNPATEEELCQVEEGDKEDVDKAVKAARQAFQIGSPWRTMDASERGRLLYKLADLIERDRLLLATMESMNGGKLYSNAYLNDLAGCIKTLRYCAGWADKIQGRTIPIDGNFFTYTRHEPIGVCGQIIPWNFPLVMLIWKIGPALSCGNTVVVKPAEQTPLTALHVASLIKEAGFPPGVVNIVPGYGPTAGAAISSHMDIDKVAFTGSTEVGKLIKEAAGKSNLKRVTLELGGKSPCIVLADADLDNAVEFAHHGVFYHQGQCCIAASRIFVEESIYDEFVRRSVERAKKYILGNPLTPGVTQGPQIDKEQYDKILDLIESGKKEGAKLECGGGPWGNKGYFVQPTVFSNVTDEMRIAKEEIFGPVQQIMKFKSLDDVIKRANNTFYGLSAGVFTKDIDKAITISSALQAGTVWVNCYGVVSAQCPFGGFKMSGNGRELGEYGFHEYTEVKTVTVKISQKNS

log2 fold change, inactive:
ACAT1 (UniProt P24752) -0.037
AMD1 (UniProt P17707) 0.062
ACLY (UniProt P53396) 0.012
ANXA13 isoform 2 (UniProt P27216) 0.024
ACOX1 isoform 2 (UniProt Q15067) 0.009
ANAPC7 (UniProt Q9UJX3) 0.023
ARMC6 (UniProt Q6NXE6) 0.02
AKT2 (UniProt P31751) 0.011
ARHGAP21 (UniProt Q5T5U3) 0.014
ARL8A (UniProt Q96BM9) -0.024
ALG13 (UniProt Q9NP73) -0.01
ARHGAP25 isoform 4 (UniProt P42331) 0.011
ABCC5 (UniProt O15440) -0.023
ACYP2 (UniProt P14621) -0.081
ACACB (UniProt O00763) 0.03
ALG8 (UniProt Q9BVK2) 0.063
ARMCX3 (UniProt Q9UH62) 0.036
ASB6 (UniProt Q9NWX5) -0.057
ABCA3 (UniProt Q99758) -0.062
AK1 (UniProt P00568) 0.001
ADK (UniProt P55263) 0.073
AHCYL1 (UniProt O43865) -0.021
ACIN1 isoform 5 (UniProt Q9UKV3) 0.001
ANKRD10 (UniProt Q9NXR5) 0.037
ADD1 isoform 3 (UniProt P35611) -0.012
APEX1 (UniProt P27695) 0.026
ACTG1 (UniProt I3L4N8) -0.043
ALDH1A1 (UniProt P00352) -0.011
ARL15 (UniProt Q9NXU5) 0.016
ARL13B (UniProt Q3SXY8) -0.024
AP3D1 isoform 5 (UniProt O14617) -0.003
AFF4 (UniProt Q9UHB7) -0.04
AP3D1 isoform 2 (UniProt O14617) 0.02
ACACA isoform 4 (UniProt Q13085) 0.016
